Bioassay records deposited in PubChem BioAssay by several laboratories.
This is a sample that favours compounds with a hit; in the whole collection about 11% have one here.
Ins promoter up: MIN6 insulin promoter up-regulation. actives 0.3% (n = 190,000). MIN6 insulin promoter-GFP reporter, high-content imaging; hits give high values. z-score at 5 µM;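 active means z-score above 3 at 5 µM with at least 500 cells counted in the well; inconclusive means wells under 500 cells, flagged as cytotoxic or low count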
WT yeast gro inh: growth inhibition of WT yeast, mitochondrial fusion screen; mitochondrial fusion phenotypic screen, WT strain; AID 1362; actives 2.1% (n = 190,000); inhibition, % at 10 µM; in the data active means inhibition above about 58%; tested in S. cerevisiae
Lmaj promast: Leishmania major promastigote growth inhibition | Leishmania major promastigotes, resazurin fluorescence viability | inhibition, % at 10 µM | actives 9% (n = 200,000); in the data active means inhibition above about 50%;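 further: promastigotes grown with compound for 44 hours at 28 °C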
Insulin prom inh: TRM-6 insulin promoter activity inhibition; AID 1273; actives 0.9% (n = 130,000); TRM-6 cells (human fetal islet line), insulin promoter-eGFP reporter, imaging; reporter expression induced with tamoxifen; inhibition, % at 2 µM;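 active means inhibition above the mean plus 3 SD, with well images judged a real hit on visual review, cut at about 60% in these data, passing the limit was not always enough; inconclusive means inhibition over the cutoff but images rejected on review; inactive means inhibition not above the cutoff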
Autophagy HCS: autophagy modulation, high-content screen; calls only at 10 µM (by protocol); MEF GFP-LC3 puncta imaging; test concentration mostly 10 µM; actives 0.98% (n = 190,000);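 active means percentage of spot-positive cells more than 3 SD above its plate mean, without a fluorescence outlier flag or 80% toxicity; inconclusive means no clear call, values can overlap the other calls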;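 further: spot-positive cell cutoff set from DMSO-treated cells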
* marks the source's active call; other numbers are inactive results; i = inactive; ? = inconclusive; . = not tested or not shown; + = active, no number.

SMILES | Ins promoter up | WT yeast gro inh | Lmaj promast | Insulin prom inh | Autophagy HCS
COc1ccc(-c2cn[nH]c2-c2ccc(OCc3ccc([N+](=O)[O-])cc3)cc2O)cc1 | -0.35 | 68* | 43 | . | i
CCOc1ccc(NC(=O)c2ccco2)c([N+](=O)[O-])c1 | 0.12 | 11 | -6 | -23 | i
Cc1cc(NC(=O)c2ccccc2Cl)no1 | -0.2 | 13 | -3 | -28 | i
CN(CC(=O)O/N=C(\N)c1ccc([N+](=O)[O-])cc1)S(=O)(=O)c1ccccc1 | . | 12 | -7 | -17 | i
CC1CN(Cc2ccccn2)CCC1=O (stereo unspecified) | 0.18 | -9 | 53* | -30 | i
CCCOc1cccc(-c2nn(-c3ccccc3)cc2/C=C(\C#N)C(=O)NCCCn2ccnc2)c1 | -0.07 | 8 | 89* | -17 | i
O=C(Nc1nc(-c2ccc(Oc3ccccc3)cc2)cs1)C1=COCCO1 | 1.1 | 20 | -5 | . | i
O=[N+]([O-])c1cc(Br)c(O)c(/C=N/Nc2nnnn2-c2cccc3ccccc23)c1 | . | 12 | -5 | 16 | i
C=CCOC(=O)C(C#N)c1nc2ccccc2nc1N1CCN(Cc2ccc3c(c2)OCO3)CC1 (stereo unspecified) | 0.21 | 18 | 58* | -29 | i
Cc1nnc(N/N=C/c2cccc(OCc3ccc(Cl)c(Cl)c3)c2)n1N | -0.01 | 29 | 73* | . | i
CCn1c2ccccc2c2nnc(SCc3ccccc3)nc21 | -0.15 | 58* | 6 | . | i
O=C(NCc1ccco1)C1CCN(C(=O)c2cc3sccc3n2Cc2ccc(Cl)cc2)CC1 | -0.9 | 61* | 65* | . | i
CCC(CC)COC(=O)C(C#N)c1nc2ccccc2nc1N1CCN(CC)CC1 (stereo unspecified) | -3.8 | 59 | 100* | 12 | i
Cc1c(N2C(=O)c3cccc4cccc(c34)C2=O)c(=O)n(-c2ccccc2)n1C | 0.73 | 97* | -2 | 69* | i
Cc1ccc(OCC(=O)Nc2ccc3c(c2)OCO3)c([N+](=O)[O-])n1 | 0.69 | 0 | 55* | -14 | i
OCCCCCN=c1cc(-c2ccccc2)oc2ccc(Cl)cc12 | -1.1 | 3 | 95* | -49 | i
O=C(CN1c2ccccc2Sc2ccccc21)NNC(=O)Nc1cccc(Cl)c1 | -0.56 | . | . | . | .
CCC(C)NCCOCCOc1cc(C)c(Cl)c(C)c1 (stereo unspecified) | -1.3 | 17 | 87* | -71 | i
COc1cc(NC(=O)COc2ccc(Cl)cc2)ccc1NC(=O)C(C)C | -0.85 | . | . | . | .
Fc1ccc(Nc2nc(N3CCOCC3)c3ccccc3n2)cc1 | . | 31 | . | . | .
OC1CCCN(CC(O)COC(c2ccccc2)c2ccccc2)C1 (stereo unspecified) | -0.68 | . | . | . | .
COc1ccccc1CNCC(=O)NCc1ccc(C)cc1 | -1.9 | -16 | -3 | . | i
COc1ccc(CNC(=O)Cn2nc(-c3ccc4c(c3)OCCO4)ccc2=O)cc1 | -0.42 | -12 | 2 | . | i
Cc1ccnc(SCCn2c(N3CC(C)CC(C)C3)nc3c2c(=O)n(C)c(=O)n3C)n1 (stereo unspecified) | -1.3 | -1 | 58* | . | i
CCOC(=O)N1CCN(c2ncnc3c2[nH]c2ccc(OC)cc23)CC1 | -0.23 | -5 | 7 | 91* | i
SMILES | Ins promoter up | WT yeast gro inh | Lmaj promast | Insulin prom inh | Autophagy HCS
Cc1ccnc(NC(c2cccnc2)c2ccc3cccnc3c2O)c1 (stereo unspecified) | 0.57 | -10 | 98* | -33 | i
O=C(Oc1cccc2cccnc12)c1ccc(N2C(=O)C3C4CCC(C4)C3C2=O)cc1 (stereo unspecified) | -0.17 | -13 | 99* | 7 | i
COc1cc(C(=O)Nc2ccc(C)cc2)c(-n2cnnn2)cc1OC | -0.86 | 10 | -5 | . | i
CC1(c2ccc(OCC#N)cc2)C=C(c2ccc(OCC#N)cc2)n2nc(C(F)(F)F)nc2N1 (stereo unspecified) | -2.1 | -1 | 97* | -14 | i
Cn1c[n+](C)cc1-c1ccc(/C(N)=N/O)cc1 | ? | 1 | 8 | . | i
O=C(Cn1cnc2ccccc2c1=O)Nc1ccc(-c2nnc3n2CCCCC3)cc1 | . | -6 | 1 | 93* | i
Cc1c(CCOC(=O)c2cc([N+](=O)[O-])cc([N+](=O)[O-])c2)sc[n+]1CCCCS(=O)(=O)[O-] | 0.47 | -2 | -11 | . | i
COc1ccc(C(=O)NC(C(=O)NCC(=O)Nc2c(C)cccc2C)C(C)C)cc1 (stereo unspecified) | -0.23 | -5 | 67* | -30 | i
CN(C)CC(C)(C)CNC(=S)NCc1ccc2c(c1)OCO2 | -0.2 | 5 | -2 | -13 | i
CCOC(=O)C1(CCOC)CCN(Cc2ccncc2)CC1 | -0.2 | -8 | -1 | . | i
O=C(NCC(c1cccnc1)N1CCN(c2ccc(F)cc2)CC1)OCc1ccccc1 (stereo unspecified) | 2.8 | 35 | 99* | 21 | i
CC1(C)CNc2cc(N)ccc2S1 | -0.33 | -6 | 1 | . | i
Cc1ccc(NC(=O)CN(C)C(=O)CSc2nc3ccccc3c(=O)n2Cc2ccco2)cc1 | -0.2 | 48 | 87* | -12 | i
O=C(NCc1ccco1)C(=O)NCC1OCCN1C(=O)c1ccc(Cl)cc1 (stereo unspecified) | 0.32 | . | . | . | .
CCC(=O)Nc1ccc(C(=O)NCCCn2ccnc2)cc1 | . | -22 | -1 | -30 | i
N=c1n(CCN2CCCCC2)c2ccccc2n1CC(O)COc1ccccc1 (stereo unspecified) | -1.3 | -21 | 101* | . | +
Cc1ccc2nc3c(cc(C(N)=S)c(=N)n3CCCOC(C)C)c(=O)n2c1 | -0.74 | 12 | 86* | -24 | i
O=C(Nc1ccccc1)OC1CCC2CC1CCC2OC(=O)Nc1ccccc1 (stereo unspecified) | -0.6 | 67* | 41 | 40 | i
CC(=O)Oc1ccc(-c2cccc(C(=O)Oc3ccccc3)c2)cc1 | . | 74* | 0 | -55 | i
COc1ccc(-c2nn(C)c3sc(C(=O)N4CCOCC4)cc23)cc1OC | -0.51 | -9 | -1 | . | i
CCN(CC)C(=S)SCC(=O)c1ccccc1 | -0.2 | -6 | 1 | -58 | i
Cc1ccc(S(=O)(=O)Nc2cccc(C(=O)Nc3cc(C)ccn3)c2)cc1 | 0.48 | 10 | 19 | -7 | i
O=C(OCC(=O)N1CCN(S(=O)(=O)c2ccc(Cl)cc2)CC1)c1ccc([N+](=O)[O-])o1 | -0.66 | 21 | 57* | . | i
COc1cc(/C=C/c2cc(OC(C)=O)c3ccccc3n2)c(OC(C)=O)c([N+](=O)[O-])c1 | -0.27 | -3 | 8 | . | i
Brc1cccc(/C=N/Nc2nc(N3CCCCC3)nc(N3CCCCC3)n2)c1 | 0.23 | 2 | 52* | 25 | i
CCc1[nH]c(C(=O)O)c(C)c1C(=O)OC | -0.1 | . | . | . | .
